± gives the standard deviation.
System: OVCAR-3-derived ovarian cancer stem-like cells (spheroids)
Test: cell growth relative to untreated control; higher = more growth (less inhibition)
Settings: 2.29 µM; 96 h
How it was run: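 After trypsin dissociation, OVCAR-3 spheroid-derived stem-like cells were placed in ultra-low attachment 96-well plates at 50,000 cells/mL in stem cell medium and preincubated for 24 h. Treatment at 2.29 uM followed for 96 h at 37°C, 5% CO2, with 4 replicate wells per compound. A 4 h TOX8 resazurin fluorescence read (ex 560/em 590 nm) gave viability, from which percent growth relative to untreated wells was derived after blank subtraction and Grubbs outlier removal.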

Structure (SMILES)	cell growth
COc1cccc2c1C(=O)c1c(O)c3c(c(O)c1C2=O)C[C@@](O)(C(C)=O)C[C@@H]3O[C@H]1C[C@H](N(Cc2ccccc2)Cc2ccccc2)[C@H](O)[C@H](C)O1	62.8 ± 11%
CNC(=O)ON(C(C)=O)C(=O)NC	114 ± 42%
COC(=O)C1=C(C(=O)OC)SC2(S1)C(C(=O)OC)=C(C(=O)OC)Sc1c2ssc1=O	60.2 ± 8.6%
CC1OC(O[C@@H]2C=C3CC[C@@H]4[C@H](CC[C@]5(C)[C@@H](c6ccc(=O)oc6)CC[C@]45O)[C@@]3(C)CC2)C(O)C(O)C1O (some centres not stated)	24.5 ± 6.9%
CCOC(=O)[C@H](CC(C)C)NC(=O)C(Cc1ccc(N(CCCl)CCCl)cc1)NC(C)=O (some centres not stated)	73.3 ± 40%
CC(=O)[O][Pb]([O]C(C)=O)([c]1ccccc1)[c]1ccccc1	80.2 ± 14%
CC1(C)CC2=NO[Se]3=C2C(=NO3)C1	22.1 ± 4.6%
COC1CC(OC2CCC3(C=O)C4CCC5(C)C(C6=CC(=O)OC6)CCC5(O)C4CCC3(O)C2)OC(C)C1OC1OC(COC2OC(CO)C(O)C(O)C2O)C(O)C(O)C1O (configuration not stated)	63.1 ± 13%
NCCCNCCSP(=O)(O)O	99.4 ± 12%
COC1CC(CC2CCC(C)C(C(C)C(=O)O)O2)OC2(OC(C)(C3CCC(C)(C4OC(C5OC(O)(CO)C(C)CC5C)CC4C)O3)CC2C)C1C (configuration not stated)	64.5 ± 48%
CCOC(OC1=C(C#N)CCC1)C(C)[Se]c1ccccc1 (configuration not stated)	147 ± 33%
CC(=O)O[C@H]1C[C@H](O[C@H]2[C@@H](O)C[C@H](O[C@H]3[C@@H](O)C[C@H](O[C@H]4CC[C@@]5(C)[C@H](CC[C@@H]6[C@@H]5CC[C@]5(C)[C@@H](C7=CC(=O)OC7)CC[C@]65O)C4)O[C@@H]3C)O[C@@H]2C)OC(C)[C@H]1O[C@@H]1O[C@H](CO)[C@@H](O)[C@H](O)[C@H]1O (some centres not stated)	21.7 ± 8.3%
O=C1OC(c2ccccc2)=N/C1=C\c1ccc(N(CCCl)CCCl)cc1	64.5 ± 12%
O=C1NC(=S)NC(=O)C1C(=O)Nc1ccccc1	23.7 ± 5.9%
[Cl][Hg][c]1ccc2ccccc2c1	62.6 ± 8.8%
C1CCNCC1.S=C(S)N1CCCCC1	36.2 ± 3.5%

Structure (SMILES)	cell growth
COc1cc([C@@H]2c3cc4c(c(O)c3C[C@H]3COC(=O)[C@@H]32)OCO4)cc(OC)c1OC	31.1 ± 4.7%
CC1=C(N2CC2)C(=O)c2nc3n(c2C1=O)CCC3OC(=O)CCl (configuration not stated)	65.2 ± 6.7%
N#CC(NCc1cccc(CNC(C#N)c2ccccc2)c1)c1ccccc1 (configuration not stated)	93.3 ± 30%
CC[C@@]12CCCN3CC[C@]4(c5cccc(OC)c5N(C(C)=O)[C@@H]4CC1)[C@H]32	144 ± 29%
CO[C@H]1Nc2c(ccc(C)c2O)C(=O)N2C=C(/C=C/C(N)=O)C[C@@H]12	12.8 ± 2.4%
COc1cc2c(c(OC)c1OC)-c1ccc(OC)c(=O)cc1[C@@H](NC(C)=O)CC2	47.9 ± 11%
CCOC(=O)NC1=C(N2CC2)C(=O)C(NC(=O)OCC)=C(N2CC2)C1=O	50.1 ± 9.1%
CC(=O)O[C@@H]1C[C@H]2O[C@@H]3C=C(C)CC[C@]3(C)[C@]1(C)[C@]21CO1	48.5 ± 11%
CCCC/C=C/C=C/C=C/CCCCCCCC(=O)OCC(COC(=O)CCCCCCC/C=C/C1C=CC(CCCC)C(C(=O)O)C1C(=O)O)OC(=O)CCCCCCC/C=C/C=C/C=C/CCCC.OCCNCO (configuration not stated)	115 ± 16%
CC1=C2C(=CC(C)(C)[C@@H]2O)C(=O)[C@](C)(O)C12CC2	20.3 ± 2.4%
O=C([O][Hg][CH2]C1COC([CH2][Hg][O]C(=O)c2ccccc2)CO1)c1ccccc1 (configuration not stated)	69.9 ± 76%
COc1ccc(-c2cc(=O)c3c(OC)c(OC)c(OC)cc3o2)cc1	120 ± 31%
C[C@H]1CCC/C=C/[C@@H]2C[C@H](O)C[C@H]2[C@H](O)/C=C/C(=O)O1	15 ± 2.5%
COc1cccc2c1cc([N+](=O)[O-])c1c(C(=O)O)cc3c(c12)OCO3	95.5 ± 14%
CC(C)C[C@H]1C(=O)N2CCC[C@H]2[C@]2(O)O[C@](NC(=O)[C@@H]3C=C4c5cccc6[nH]c(Br)c(c56)C[C@H]4N(C)C3)(C(C)C)C(=O)N12	90.6 ± 6.8%
O=[N+]([O-])c1ccc2c(c1)/C(=N/N=C1c3ccccc3Cc3ccccc31)c1cc([N+](=O)[O-])cc([N+](=O)[O-])c1-2	57.1 ± 34%
